Rows were chosen to be rich in hits. Some 4.2% of all compounds tested hit in one or more screens of this group.
hgDAF-12 ag: activates the H. glycines DAF-12 receptor ligand-binding domain | AID 687014 | activation, % at 6.8 µM | 370,000 compounds, 1.8% hits | HEK293 GAL4-hgDAF12 UAS-luciferase reporter, agonist luminescence; normalized to butyrate control;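 active = activation above a cutoff set at the mean of all screened compounds plus 3 SD, cut at about 10% in these data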;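 note: 0% = DMSO wells and 100% = sodium butyrate wells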
hcDAF-12 act: activates DAF-12 receptor from parasite H. contortus; HEK293 hcDAF-12 lit1-tk-luc reporter, luminescence; 0% DMSO, 100% Δ7-dafachronic acid; activation, % at 6.8 µM; 370,000 compounds, 1.4% hits; AID 652067;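 active = activation above the mean of all tested compounds plus 3 SD, cut at about 5.5% in these data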;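 note: 100% = response to 3 µM Δ7-dafachronic acid high control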
SMARCA2 activ: increases SMARCA2 function in MMTV reporter cells | MG213 cells, MMTV-luciferase reporter, dexamethasone, overnight | activation, % at 9.1 µM | 370,000 compounds, 1% hits; in the data active = activation above about 7.8%;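 note: 0% = vehicle wells and 100% = reference activator wells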
DAX1 inh: blocks DAX1 repression of SF-1 activated StAR promoter | 370,000 compounds, 1.1% hits | inhibition, % at 6.8 µM | HEK293T StAR-luciferase reporter, SF-1/DAX-1 repression relief | AID 652010;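 active = inhibition above the mean over all tested compounds plus 3 SD, cut at about 3.6% in these data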;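 note: 0% = DAX-1 cells with DMSO and 100% = cells lacking DAX-1 with DMSO; higher inhibition means more luminescence from relief of DAX-1 repression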
ssDAF-12 act: activates DAF-12 receptor from parasite S. stercoralis; 370,000 compounds, 1% hits; AID 652126; activation, % at 6.8 µM; HEK293 ssDAF-12/GRIP1 lit1-tk-luc reporter, luminescence; % of 3 µM dafachronic acid response;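 active = activation above the mean over all tested compounds plus 3 SD, cut at about 0.9% in these data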;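 note: 0% = DMSO-only wells and 100% = 3 µM delta7-dafachronic acid wells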
LXR ag: counter-screen for hcDAF-12 agonists: agonists of human LXR-beta; 3,400 tested, under 10 active; HEK293 Gal4-LXR tk-luc reporter, luminescence, 24 h; normalized: DMSO 0%, positive control 100%; shares compounds with hcDAF-12 act; activation, % at 6.8 µM;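 active = mean percent activation of the reporter above a cutoff set as the average over tested compounds plus their standard deviation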
Target sequence (P55055 whole entry, looked up, the tested form may be a part): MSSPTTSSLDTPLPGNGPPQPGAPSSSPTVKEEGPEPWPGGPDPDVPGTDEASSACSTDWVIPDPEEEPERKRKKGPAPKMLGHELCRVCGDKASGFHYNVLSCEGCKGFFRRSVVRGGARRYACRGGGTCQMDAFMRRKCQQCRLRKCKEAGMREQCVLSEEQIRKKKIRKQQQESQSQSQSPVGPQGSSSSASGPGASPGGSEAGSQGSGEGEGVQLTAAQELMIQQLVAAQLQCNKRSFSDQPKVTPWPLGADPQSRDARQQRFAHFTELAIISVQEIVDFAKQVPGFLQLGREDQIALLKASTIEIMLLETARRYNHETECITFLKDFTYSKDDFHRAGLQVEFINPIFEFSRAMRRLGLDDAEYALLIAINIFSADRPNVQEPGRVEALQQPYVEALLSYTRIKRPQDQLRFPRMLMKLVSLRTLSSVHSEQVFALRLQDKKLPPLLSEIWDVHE
hcDAF12 ag: hcDAF-12 agonism, confirmation assay. shares compounds with hcDAF-12 act. HEK293 hcDAF-12 lit1-tk-luc reporter, luminescence; % of Δ7-dafachronic acid response. activation, % at 6.8 µM. 3,400 compounds, 61% hits. AID 743032;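 active = mean activation across triplicate tests above the threshold derived from the earlier primary screen, cut at about 5.5% in these data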;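 note: 0% = DMSO only wells and 100% = 3 µM Δ7-dafachronic acid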
* hit, by the source's call.

C#CCN1CC(N(C)CCOC(=O)c2ccc(C(C)(C)C)cc2)CS1(=O)=O (stereo unspecified) was read as hgDAF-12 ag -3, hcDAF-12 act 3, SMARCA2 activ -4, DAX1 inh -1 and ssDAF-12 act -1.
Screening CN1CCCN(C(=O)CN2C(=O)CC(C)(C)S(=O)(=O)c3ccccc32)CC1 returned hgDAF-12 ag 2, hcDAF-12 act -1, SMARCA2 activ 1, DAX1 inh 1 and ssDAF-12 act 0.
`O=S1(=O)N[C@H](Cc2ccccc2)COc2cccc(F)c21` gave hgDAF-12 ag -1, hcDAF-12 act -1, SMARCA2 activ -4, DAX1 inh 1 and ssDAF-12 act -1.
Screening O=C1C(=O)N(Cc2ccc(-c3ccccc3)cc2)c2ccc(OC(F)(F)F)cc21 returned hgDAF-12 ag -1, hcDAF-12 act -2 and ssDAF-12 act -1.
For Cc1c(C(=O)Nc2ccccn2)oc2c(Cl)cccc12 the results were hgDAF-12 ag 2, hcDAF-12 act 8.8*, SMARCA2 activ 0, DAX1 inh 0, ssDAF-12 act 2.0*, LXR ag 0 and hcDAF12 ag 6.5*.
`Fc1cccc(-c2nnn3c2nc(Cl)c2ccccc23)c1` gave hgDAF-12 ag 12*, hcDAF-12 act 8.3*, SMARCA2 activ 3, DAX1 inh 1, ssDAF-12 act 1, LXR ag 0 and hcDAF12 ag 6.4*.
For CC(=O)c1ccc(N2Cc3ccccc3C2=NC(=O)c2cccs2)cc1 the results were hgDAF-12 ag 12*, hcDAF-12 act 6.6*, SMARCA2 activ 2, DAX1 inh 4, ssDAF-12 act 0, LXR ag 0 and hcDAF12 ag 4.
Screening Cc1cc(C)c2nc(/N=C(\N)NC(=O)c3ccccc3)nc(C)c2c1 returned hgDAF-12 ag 5, hcDAF-12 act 6.9*, SMARCA2 activ 5, DAX1 inh 1, ssDAF-12 act 0, LXR ag 0 and hcDAF12 ag 2.
`CC(=O)C1=C(C)NC(=S)NC1c1ccccc1` (stereo unspecified) gave hgDAF-12 ag 1, hcDAF-12 act -2, SMARCA2 activ -5, DAX1 inh 0 and ssDAF-12 act 0.
`Cc1ccc(NC(=O)Cc2c(Cl)cccc2Cl)cc1S(=O)(=O)N(C)C` gave hgDAF-12 ag -2, hcDAF-12 act 11*, SMARCA2 activ -4, DAX1 inh -1, ssDAF-12 act -1, LXR ag 0 and hcDAF12 ag 2.
Cc1ccc2nc(NC(=O)COC(=O)CSc3nc(C)cc(C)n3)sc2c1 was read as hgDAF-12 ag 8, hcDAF-12 act 9.6*, SMARCA2 activ 1, DAX1 inh 1, ssDAF-12 act 0, LXR ag 0 and hcDAF12 ag 8.7*.
`CCN(CC)c1ccc(NC(=O)c2ccco2)c(C)c1` gave hgDAF-12 ag 3, hcDAF-12 act 0, SMARCA2 activ -2, DAX1 inh -1 and ssDAF-12 act -1.
CC(=O)c1c(C)[nH]c(C(=O)Nc2ccc(Cl)cc2)c1C was read as hgDAF-12 ag 9, hcDAF-12 act 4, SMARCA2 activ 2, DAX1 inh 1 and ssDAF-12 act 0.
For CN(C)c1ccc(C(CN)c2c[nH]c3ccccc23)cc1 (stereo unspecified) the results were hgDAF-12 ag 4, hcDAF-12 act 5, SMARCA2 activ 0, DAX1 inh 1 and ssDAF-12 act 0.
`O=C(Cc1nnc(NC(=O)c2ccccc2)s1)N/N=C/c1ccco1` gave hgDAF-12 ag 2, hcDAF-12 act 7.5*, SMARCA2 activ -6, DAX1 inh 1, ssDAF-12 act 1.3*, LXR ag 0 and hcDAF12 ag 0.
Screening COc1ccc(/C=C/C(=O)NNC(=O)c2ccncc2)c(OC)c1 returned hgDAF-12 ag 0, hcDAF-12 act 0, SMARCA2 activ 2, DAX1 inh 0 and ssDAF-12 act -1.
For COc1cc(N=Nc2cccc(S(N)(=O)=O)c2)c2ccccc2c1N the results were hgDAF-12 ag -2, hcDAF-12 act 9.2*, SMARCA2 activ 3, DAX1 inh 0, ssDAF-12 act 0, LXR ag 0 and hcDAF12 ag 3.
Screening COc1cccc([C@@H](NC(=O)C(F)(F)F)[C@@H]2CCCC=C2c2ccccc2)c1 returned hgDAF-12 ag 6, hcDAF-12 act 0, SMARCA2 activ -1, DAX1 inh 0 and ssDAF-12 act -1.
For COc1cccc(-c2ccc(NC(=O)C3CCCN(Cc4cc(C)[nH]n4)C3)cc2)c1 (stereo unspecified) the results were hgDAF-12 ag 3, hcDAF-12 act 7.0*, SMARCA2 activ 0, DAX1 inh 0, ssDAF-12 act -1, LXR ag 0 and hcDAF12 ag 0.
For O=C(COC(=O)c1ccccc1C(=O)c1ccc(Cl)cc1)NCc1ccccc1 the results were hgDAF-12 ag 2, hcDAF-12 act -2, SMARCA2 activ 0, DAX1 inh 0 and ssDAF-12 act -1.
For O=S1(=O)c2cc(Cl)ccc2N2CCC[C@@H]2CN1Cc1ccc(Cl)c(Cl)c1 the results were hgDAF-12 ag 3, hcDAF-12 act 0, SMARCA2 activ -6, DAX1 inh -1 and ssDAF-12 act 0.
`O=C1N(c2ccccc2)CC2CC(c3ccccc3)N3CCCC123` (stereo unspecified) gave hgDAF-12 ag -2, hcDAF-12 act 0, SMARCA2 activ -3, DAX1 inh -2 and ssDAF-12 act -1.
`CN(C)c1ccc(N=Cc2nc(-c3ccccc3)oc2OC(=O)c2cccc(Br)c2)cc1` gave hgDAF-12 ag 7, hcDAF-12 act 6.7*, SMARCA2 activ 6, DAX1 inh 3, ssDAF-12 act 2.1*, LXR ag 0 and hcDAF12 ag 1.
`COCc1[nH]nc2c1C(c1ccc(F)cc1)N(c1ccccc1)C2=O` (stereo unspecified) gave hgDAF-12 ag 0, hcDAF-12 act 1, SMARCA2 activ -1, DAX1 inh 0 and ssDAF-12 act -1.
`CCn1c(=NC(=O)c2ccco2)sc2cccc(F)c21` gave hgDAF-12 ag 13*, hcDAF-12 act 12*, SMARCA2 activ 5, DAX1 inh 2, ssDAF-12 act 1, LXR ag 1 and hcDAF12 ag 8.4*.
Screening Nc1[nH]c2cc(Cl)ccc2c1C(=O)NCCc1ccc(Cl)cc1 returned hgDAF-12 ag 1, hcDAF-12 act 6.6*, SMARCA2 activ 0, DAX1 inh 1, ssDAF-12 act 0, LXR ag 0 and hcDAF12 ag 7.2*.
`O=C(NC(=S)NC1CCCc2ccccc21)c1ccco1` (stereo unspecified) gave hgDAF-12 ag -1, hcDAF-12 act -1, SMARCA2 activ -2, DAX1 inh -1 and ssDAF-12 act -2.
